Rows were chosen to be rich in hits. Some 5.7% of all compounds tested hit in one or more screens of this group.
ATXN2 expr inh = inhibitors of ATXN2 expression. HEK-293 ATXN2-luciferase reporter, luminescence, 24 h. Potency, µM (doses to about 57 µM), for inactives: at the highest dose activity change, negative = inhibition, most hits filed as inhibitors. 360,000 tested, 0.72% active; note: potency is the fitted concentration of half-maximal effect; % is set by controls: 0 for no effect and ±100 for the full control effect; nearly all actives have a fitted effect of over 55% in size
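ATXN2-luciferase reporter cells (luciferase flanked by upstream and downstream ATXN2 gene portions) were treated 24 h at 37 °C with compounds at up to 57 uM. SteadyGlo luminescence gave expression; GF-AFC fluorescence gave viability.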
TGFb inhibitor = TGF-b pathway inhibition | HepG2 CAGA-GFP TGF-b/SMAD3 reporter, GFP fluorescence, 18 h; TGF-beta stimulated, 500 pg/mL final | Potency, µM (top dose mostly 46.1 µM), for the others: at the highest dose activity, negative = inhibition, hits mostly inhibitors | 410,000 tested, 1.2% active | AID 588855; note: potency is the fitted concentration of half-maximal effect; % is set by controls: 0 for no effect and ±100 for the full control effect; nearly all actives have a fitted effect of over 65% in size
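Using HEPG2 CAGA-GFP reporter cells at 1000 cells/well, we pinned test compounds, stimulated with recombinant TGF-beta (500 pg/mL final) and measured total well GFP after 18 h.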
HepG2 tox-1 = HepG2 cytotoxicity, counter-screen for TGF-b inhibitors | AID 588856 | 410,000 tested, 0.76% active | Potency, µM (highest dose often 46.1 µM), for the others: at the top dose activity change, negative = cytotoxicity, hits mostly cytotoxic | HepG2 CAGA-GFP viability, ATP luminescence, 18 h; note: potency is the fitted concentration of half-maximal effect
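HepG2 CAGA-GFP cells (1000/well, DMEM with 1% FBS) received compound, then TGF-beta at 500 pg/mL final, and were incubated 18 hours at 37 degrees C. Viability was read by CellTiter-Glo luminescence. Media-only wells were set as complete cell-killing and DMSO as no toxicity.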
IL1B secr inh = inhibitors of inflammasome signaling (IL-1 beta secretion) | activity change, % at 57.5 µM | THP-1 LPS/ATP IL-1B secretion, AlphaLISA, 16 h; stronger effect = lower value | AID 743279 | 360,000 tested, 4.7% active; in the data active = activity change below about -50%; inconclusive = mostly about -30% to -49%; note: % is set by controls: 0 for no effect and ±100 for the full control effect
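THP-1 cells pretreated 1 hr with compounds (up to 57.5 uM final), then stimulated with LPS (250 ng/mL final) plus ATP (1.25 mM final); secreted IL-1B measured by AlphaLISA after 16 hr, decreased signal indicating inhibition.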
S2 tox = reduces viability in counter-screen for ATXN expression inhibitors | S2 cells (HEK-293 line with an ATXN2-luciferase reporter) viability, CellTiter-Fluor protease fluorescence, 24 h | 400,000 tested, 0.49% active | Potency, µM (top dose mostly 56.7 µM), actives largely listed as cytotoxic | AID 651635; note: potency is the fitted concentration of half-maximal effect; nearly all actives have a fitted effect of over 40% in size
TGFb confirm = TGF-b pathway inhibition, cherry-pick retest; Potency, µM (titrated, usually from 46.1 µM), for inactives: top-dose activity, negative = inhibition, most hits filed as inhibitors; 1,600 tested, 63% active; shares compounds with TGFb inhibitor; HepG2 CAGA-GFP TGF-b reporter, GFP fluorescence, 18 h; cells stimulated with TGF-beta, 500 pg/mL; note: potency is the fitted concentration of half-maximal effect; % is set by controls: 0 for no effect and ±100 for the full control effect; nearly all actives have a fitted effect of over 65% in size
HepG2 tox-2 = counter-screen for TGF-b inhibitors: cytotoxicity in HepG2 cells | Potency, µM (series often up to 46.1 µM), for the others: at the highest dose activity, negative = cytotoxicity, actives largely listed as inhibitors | shares compounds with TGFb inhibitor | HepG2 CAGA-GFP viability, ATP luminescence, 18 h; cells stimulated with TGF-beta, 500 pg/mL | 1,600 tested, 27% active | AID 720535; note: potency is the fitted concentration of half-maximal effect; % is set by controls: 0 for no effect and ±100 for the full control effect; nearly all actives have a fitted effect of over 70% in size
TGFb CCL64 inh = TGF-b inhibition, CCL64 orthogonal assay; shares compounds with TGFb inhibitor; CCL64 CAGA-GFP reporter, TGF-b stimulated, GFP fluorescence, 18 h; Potency, µM (top dose mostly 46.1 µM), for the others: at the top dose activity, negative = inhibition, hits mostly inhibitors; 1,600 tested, 41% active; AID 720536; note: potency is the fitted concentration of half-maximal effect; nearly all actives have a fitted effect of over 65% in size
TGFb COP inh = blocks TGF-b signaling in HepG2 COP reporter; shares compounds with TGFb inhibitor; HepG2 COP-GFP TGF-b reporter, GFP fluorescence, 18 h; cells stimulated by added recombinant TGF-beta; 1,600 tested, 3% active; AID 720537; Potency, µM (doses to about 46.1 µM), inactives show top-dose activity, negative = inhibition, usual class: inhibitors; note: potency is the fitted concentration of half-maximal effect; nearly all actives have a fitted effect of over 70% in size
* = called active by the depositor; i = inactive; ? = inconclusive; · = no result given; [ ] = remark or other dose. Unless noted, calls come from the whole dose curve; as a rule, active = well fitted curve in the direction sought with a large enough effect; inconclusive = small, poorly fitted or top-dose-only effect, or another doubt; inactive = no such curve, though single readings can be large; an effect the other way counts as inactive or inconclusive.

SMILES	ATXN2 expr inh	TGFb inhibitor	HepG2 tox-1	IL1B secr inh	S2 tox	TGFb confirm	HepG2 tox-2	TGFb CCL64 inh	TGFb COP inh
COc1cc(C(=O)N/N=C(\C)c2ccccn2)cc(OC)c1OC	-13.0%	1.26µM*	-2.1%	31.6	i	7.31µM*	-16.8%	3.66µM*	-10.5%
COc1cccc(/C=C/c2ccnc3ccccc23)c1OC	·	?	-25.6%	·	·	·	·	·	·
COc1ccccc1NC(=O)C1CCN(c2cnccn2)CC1	-11.7%	-14.8%	-9.4%	·	i	·	·	·	·
O=C(COC(=O)c1c2c(nc3ccccc13)/C(=C\c1cccs1)CCC2)Nc1ccccc1	-22.6%	11.2µM*	-3.9%	-54.8*	i	?	?	?	39.4%
Cc1ccc(SCC(=O)Nc2cc([N+](=O)[O-])ccc2O)cc1	12.4%[11.3 µM]	17.8µM*	-30.7%	4.9	i	4.61µM*	?	?	81.7%
CC=Cc1cc2c(c(=O)o1)C(=O)C(O)C(C)O2 (centres undefined)	?	11.2µM*	-16.5%	-100.8*	·	5.17µM*	20.6µM*	?	19.9%
Cc1ccc(C)c(S(=O)(=O)Nc2ccccc2C(=O)Nc2cc(C)on2)c1	?	7.94µM*	-36.1%	34.3	i	?	?	?	22.3%
CCOC(=O)c1c(SCC(=O)Nc2nc3ccc(C)cc3s2)nc(=O)[nH]c1C	12.1%	-1.3%	-16.8%	·	i	·	·	·	·
CC(C)(C)C(=O)NCCCc1nc2ccccc2n1CCCOc1ccc(Cl)cc1	-31.5%	12.6µM*	-17.2%	-74.3*	i	11.6µM*	-14.3%	?	10.7%
CN(Cc1ccccc1)Cc1c(O)ccc2ccccc12	-19.4%	?	7.6%	-9.3	i	·	·	·	·
O=C1c2cc(Cl)ccc2-c2c(O)cc(Cl)cc21	?	11.2µM*	-15.4%	-74.4*	i	11.6µM*	?	8.2µM*	27.0%
COc1ccc(NC(=O)CCSc2ccc(C)cc2)cc1	4.9%	-24.4%	-9.6%	20.5	?	·	·	·	·
Cc1ccc2nc(N3CCN(C(=O)c4ccc(F)cc4)CC3)c(C#N)cc2c1	·	10µM*	-17.0%	-10.4	i	?	-29.6%	?	1.4%
COC(=O)CSc1nc(C)cc(C)c1C#N	4.8%	12.6%	6.7%	-10.7	i	·	·	·	·
Cc1cc(C)c(Cn2c3ccccc3c3cnn(CC(=O)NCCc4ccccc4)c(=O)c32)c(C)c1	10.7%	0.8%	-0.5%	·	i	·	·	·	·
COc1ccc(C2=Nn3c(nnc3-c3ccccc3C(F)(F)F)SC2)cc1OC1CCOC1 (centres undefined)	-28.3%	11.8%	18.3%	·	i	·	·	·	·
O=C(CSCc1ccc(Cl)cc1)Nc1cc([N+](=O)[O-])ccc1O	?	?	-7.7%	?	?	·	·	·	·
Cc1cc(Br)ccc1NC(=O)CN(C)C(=O)CNC(=O)Cc1ccccc1	5.6%	9.9%	-9.5%	-4.8	i	·	·	·	·
